Measurements published in PubChem BioAssay (Tox21).
Results filed as inconclusive are left out. The source made the active and inactive calls. Unless noted, calls come from the whole dose curve; as a rule, active = well fitted curve in the direction sought with a large enough effect in the repeat runs; inconclusive = weak or mixed curves; inactive = no such curve, though single readings can be large; an effect the other way counts as inactive or inconclusive.

Assays:
[1] = qHTS assay to identify small molecule antagonists of the glucocorticoid receptor (GR) signaling pathway - cell viability counter screen (AID 720693); note: nearly all actives have a fitted effect of over 55% in size
[2] = qHTS assay for identifying genotoxic compounds that show differential cytotoxicity against isogenic chicken DT40 cell lines with known DNA damage response pathways - wild type cell line (AID 743012); note: nearly all actives have a fitted effect of over 60% in size
Procedure, shortened: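 Quantitative HTS on parental DT40 cells: 40 h compound treatment at 37 C/5% CO2, with viability then determined by CellTiter-Glo luminescence. Values serve as the DNA repair-proficient reference for differential cytotoxicity.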

[3] = qHTS assay for identifying genotoxic compounds that show differential cytotoxicity against isogenic chicken DT40 cell lines with known DNA damage response pathways - Rev3 mutant cell line (AID 743014); note: nearly all actives have a fitted effect of over 55% in size
[4] = qHTS assay for identifying genotoxic compounds that show differential cytotoxicity against isogenic chicken DT40 cell lines with known DNA damage response pathways - Rad54/Ku70 mutant cell line (AID 743015); note: nearly all actives have a fitted effect of over 60% in size
[5] = qHTS assay to identify small molecule antagonists of the androgen receptor (AR) signaling pathway - cell viability counter screen (AID 743033; note: nearly all actives have a fitted effect of over 45% in size)
[6] = qHTS assay to identify small molecule antagonists of the thyroid receptor (TR) signaling pathway - cell viability counter screen (AID 743064); note: nearly all actives have a fitted effect of over 50% in size
Procedure, shortened: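 Viability of T3-stimulated (1 nM final) GH3.TRE-Luc cells is measured by CellTiter-Fluor fluorescence after 23.5 h compound exposure at 37 °C plus 30 min reagent incubation.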

[7] = qHTS assay to identify small molecule antagonists of the thyroid receptor (TR) signaling pathway (AID 743065); note: series mostly up to about 70 µM; nearly all actives have a fitted effect of over 55% in size
Procedure, shortened: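 GH3.TRE-Luc rat pituitary cells (two TREs driving luciferase) were dosed with compound, then stimulated with 1 nM T3 (final) for 23.5 h at 37 C. ONE-Glo luminescence was the read-out, with CellTiter-Fluor fluorescence as the cytotoxicity counter-screen.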

[8] = system: thyroid hormone receptor (rat, GH3 cells); test: qHTS assay to identify small molecule agonists of the thyroid receptor (TR) signaling pathway (AID 743066; calls by dose curve)
[9] = qHTS assay to identify small molecule antagonists of the estrogen receptor alpha (ER-alpha) signaling pathway - cell viability counter screen (AID 743074; calls by dose curve;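 note: HEK293 cells carrying ER-alpha-UAS-bla reporter stimulated with 17beta-estradiol; nearly all actives have a fitted effect of over 45% in size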)
[10] = qHTS assay to identify small molecule antagonists of the estrogen receptor alpha (ER-alpha) signaling pathway using the BG1 cell line - cell viability counter screen (AID 743081);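 note: compound given together with 17beta-estradiol as the ER stimulus; series mostly up to about 70 µM; nearly all actives have a fitted effect of over 45% in size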
[11] = target: Aromatase (Homo sapiens) (UniProt P11511); test: qHTS assay to identify aromatase inhibitors (AID 743083); note: series mostly up to about 70 µM; nearly all actives have a fitted effect of over 55% in size
Chain of Aromatase (Homo sapiens) (P11511 whole entry, looked up): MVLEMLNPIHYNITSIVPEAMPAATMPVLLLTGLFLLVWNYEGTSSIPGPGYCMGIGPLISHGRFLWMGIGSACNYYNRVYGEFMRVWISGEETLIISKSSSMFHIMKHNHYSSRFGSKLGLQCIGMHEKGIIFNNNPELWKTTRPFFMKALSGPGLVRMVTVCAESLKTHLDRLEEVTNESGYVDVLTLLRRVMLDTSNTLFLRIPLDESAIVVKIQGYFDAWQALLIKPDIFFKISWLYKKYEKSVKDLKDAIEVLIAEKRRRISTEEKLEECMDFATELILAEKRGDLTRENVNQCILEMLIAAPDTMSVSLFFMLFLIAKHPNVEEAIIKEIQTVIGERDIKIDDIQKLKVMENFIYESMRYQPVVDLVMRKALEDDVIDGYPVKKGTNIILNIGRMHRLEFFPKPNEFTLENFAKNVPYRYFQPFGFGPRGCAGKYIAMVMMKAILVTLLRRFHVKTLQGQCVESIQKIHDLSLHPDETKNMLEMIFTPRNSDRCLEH

[12] = target: Estrogen receptor (Homo sapiens) (UniProt P03372); test: qHTS assay to identify small molecule antagonists of the estrogen receptor alpha (ER-alpha) signaling pathway (AID 743069; active = well fitted curve in the direction sought with a large enough effect in the signal ratio in the repeat runs, not every such curve was filed as active; the % refers to the signal ratio)
Chain of Estrogen receptor (Homo sapiens) (P03372 whole entry, looked up): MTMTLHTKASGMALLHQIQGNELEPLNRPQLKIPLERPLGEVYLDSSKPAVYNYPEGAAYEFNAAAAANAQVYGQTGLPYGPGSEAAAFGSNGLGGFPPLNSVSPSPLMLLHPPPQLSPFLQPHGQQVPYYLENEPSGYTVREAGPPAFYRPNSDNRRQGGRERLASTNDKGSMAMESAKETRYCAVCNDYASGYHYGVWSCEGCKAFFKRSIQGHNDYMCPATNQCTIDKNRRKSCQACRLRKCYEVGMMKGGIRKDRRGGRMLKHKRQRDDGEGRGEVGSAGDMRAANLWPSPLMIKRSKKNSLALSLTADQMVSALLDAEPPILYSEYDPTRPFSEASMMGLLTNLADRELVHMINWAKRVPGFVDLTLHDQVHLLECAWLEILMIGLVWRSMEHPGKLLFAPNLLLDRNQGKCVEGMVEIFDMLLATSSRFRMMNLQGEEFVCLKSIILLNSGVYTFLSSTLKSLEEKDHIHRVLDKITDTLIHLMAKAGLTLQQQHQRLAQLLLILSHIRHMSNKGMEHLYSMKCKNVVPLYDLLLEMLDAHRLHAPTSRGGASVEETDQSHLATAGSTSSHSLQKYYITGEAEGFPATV
Procedure, shortened: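 Reporter cells (ER-alpha-bla, HEK293 background) are conditioned overnight in stripped-serum medium (2% charcoal-stripped FBS). Compound and 17beta-estradiol exposure runs 18 hr at 37C, 5% CO2.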

[13] = target: Estrogen receptor (Homo sapiens) (UniProt P03372); test: qHTS assay to identify small molecule agonists of the estrogen receptor alpha (ER-alpha) signaling pathway (AID 743075; calls by dose curve;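 note: HEK293 GripTite cells with ER-alpha and UAS-driven beta-lactamase reporter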)
[14] = target: Estrogen receptor (Homo sapiens) (UniProt P03372); test: qHTS assay to identify small molecule agonists of the estrogen receptor alpha (ER-alpha) signaling pathway using the BG1 cell line (AID 743079); note: nearly all actives have a fitted effect of over 20% in size
[15] = qHTS assay to identify small molecule antagonists of the estrogen receptor alpha (ER-alpha) signaling pathway using the BG1 cell line (AID 743080; calls by dose curve;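 note: BG1 cells stimulated with 17beta-estradiol alongside compound; series mostly up to about 70 µM; nearly all actives have a fitted effect of over 25% in size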)
Procedure, shortened: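 BG1-Luc-4E2 cells (endogenous full-length ER-alpha, 4xERE luciferase) hormone-starved 5 days in charcoal-stripped FBS, plated 4,000/well for 24 h, then compound plus 17beta-estradiol for 21.5 h at 37 C; ONE-Glo luminescence read.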

[16] = qHTS assay to identify small molecule antagonists of the androgen receptor (AR) signaling pathway using the MDA cell line - cell viability counter screen (AID 743041; note: nearly all actives have a fitted effect of over 45% in size)
Procedure, shortened: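 Same-well cytotoxicity was assessed by CellTiter-Fluor in MDA-kb2 AR-luc cells after 16 h of compound treatment under R1881 agonism.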

[17] = target: Androgen receptor (Homo sapiens) (UniProt P10275); test: qHTS assay to identify small molecule antagonists of the androgen receptor (AR) signaling pathway (AID 743035; active = well fitted inhibition curve with a large enough effect in the signal ratio in the repeat runs, not every such curve was filed as active; the % refers to the signal ratio)
Chain of Androgen receptor (Homo sapiens) (P10275 whole entry, looked up): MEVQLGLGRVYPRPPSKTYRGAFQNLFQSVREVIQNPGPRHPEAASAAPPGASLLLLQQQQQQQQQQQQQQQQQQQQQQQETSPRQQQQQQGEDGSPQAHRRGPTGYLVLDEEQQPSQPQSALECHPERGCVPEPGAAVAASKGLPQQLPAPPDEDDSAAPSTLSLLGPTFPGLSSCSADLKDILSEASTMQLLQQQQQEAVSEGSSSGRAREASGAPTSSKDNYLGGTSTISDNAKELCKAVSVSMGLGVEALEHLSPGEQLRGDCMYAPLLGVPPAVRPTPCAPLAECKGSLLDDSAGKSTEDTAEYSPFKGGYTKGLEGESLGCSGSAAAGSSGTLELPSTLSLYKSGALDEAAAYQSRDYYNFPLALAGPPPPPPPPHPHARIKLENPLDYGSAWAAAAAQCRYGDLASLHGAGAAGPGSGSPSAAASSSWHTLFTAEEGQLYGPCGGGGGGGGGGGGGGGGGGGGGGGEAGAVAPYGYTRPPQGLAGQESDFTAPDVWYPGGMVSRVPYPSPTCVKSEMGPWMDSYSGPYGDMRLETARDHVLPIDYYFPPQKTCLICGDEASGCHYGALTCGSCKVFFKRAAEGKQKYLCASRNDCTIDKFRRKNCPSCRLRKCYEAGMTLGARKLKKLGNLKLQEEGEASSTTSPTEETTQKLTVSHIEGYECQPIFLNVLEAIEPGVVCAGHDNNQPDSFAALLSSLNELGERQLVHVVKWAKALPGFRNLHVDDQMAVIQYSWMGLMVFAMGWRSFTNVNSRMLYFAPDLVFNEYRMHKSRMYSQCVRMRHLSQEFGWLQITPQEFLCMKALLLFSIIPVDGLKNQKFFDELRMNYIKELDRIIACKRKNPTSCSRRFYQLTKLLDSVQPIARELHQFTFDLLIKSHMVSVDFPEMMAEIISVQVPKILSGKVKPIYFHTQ
Procedure, shortened: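 Cell line: GeneBLAzer AR-UAS-bla GripTite (HEK293). Stimulus: R1881 added after compound. Exposure: 16 h, 37C, 5% CO2. Readout: LiveBLAzer B/G FRET fluorescence after 2 h at room temperature.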

[18] = target: Androgen receptor (Homo sapiens) (UniProt P10275); test: qHTS assay to identify small molecule agonists of the androgen receptor (AR) signaling pathway (AID 743036; active = well fitted activation curve with a large enough effect in the signal ratio in the repeat runs, with a control signal flat, not every such curve was filed as active; the % refers to the signal ratio)
Procedure, shortened: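 Screening used 2,000 AR-bla HEK293 cells per well, treated 16 h at 37C with test compounds in DMSO alongside positive and DMSO-only controls; beta-lactamase activity was then read by LiveBLAzer B/G FRET fluorescence after 2 h at room temperature.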

[19] = target: Androgen receptor (Homo sapiens) (UniProt P10275); test: qHTS assay to identify small molecule agonists of the androgen receptor (AR) signaling pathway using the MDA cell line (AID 743040; note: nearly all actives have a fitted effect of over 20% in size)
Procedure, shortened: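 Human breast carcinoma MDA-kb2 reporter cells (MMTV-luc, AR/GR elements) were treated for 16 h at 37C in 0% CO2 following a 5 h settling period. Signal was quantified by ONE-Glo luminescence.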

[20] = target: Androgen receptor (Homo sapiens) (UniProt P10275); test: qHTS assay to identify small molecule antagonists of the androgen receptor (AR) signaling pathway using the MDA cell line (AID 743042; note: nearly all actives have a fitted effect of over 55% in size)
Procedure, shortened: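 MDA-kb2 breast carcinoma cells carrying MMTV-luciferase (AR/GR responsive) were co-treated with compounds and the agonist R1881 for 16 h at 37C. Inhibition read as ONE-Glo luminescence; CellTiter-Fluor fluorescence measured in parallel for cytotoxicity.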

Measured: Potency

COCCOCCOCCOC
inactive: [1] | [2] | [3] | [4] | [5] | [6] | [7] | [8] | [9] | [10] | [11]

CC1=NN(c2ccc(S(=O)(=O)O)cc2)C(=O)C1N=Nc1ccccc1 (configuration not stated)
inactive: [1] | [2] | [3] | [4] | [5] | [7] | [8] | [12] | [9] | [13] | [14] | [15] | [11]

Oc1ccccc1Cc1ccccc1O
inactive: [1] | [2] | [3] | [5] | [16] | [6] | [8] | [14] | [15] | [10] | [11]

COC(OC)C(C)c1ccccc1 (configuration not stated)
inactive: [1] | [2] | [3] | [5] | [17] | [18] | [19] | [16] | [20] | [7] | [8] | [12] | [9] | [13] | [14] | [15] | [10] | [11]

Cc1ccccc1OCC1CO1 (configuration not stated)
inactive: [1] | [2] | [3] | [5] | [16] | [6] | [7] | [8] | [12] | [9] | [13] | [14] | [15] | [10] | [11]

C=C(C)C(=O)OCCCCCCOC(=O)C(=C)C
inactive: [1] | [2] | [3] | [5] | [16] | [6] | [7] | [8] | [9] | [10]

CCCCC(CC)COC(=O)c1ccccc1 (configuration not stated)
inactive: [1] | [2] | [3] | [5] | [16] | [6] | [7] | [8] | [12] | [9] | [13] | [14] | [15] | [10] | [11]

C1=C\CC/C=C\CC/1
inactive: [1] | [2] | [3] | [5] | [16] | [6] | [7] | [8] | [12] | [9] | [13] | [14] | [15] | [10] | [11]

CC(C)(c1ccc(Oc2ccc3c(c2)C(=O)OC3=O)cc1)c1ccc(Oc2ccc3c(c2)C(=O)OC3=O)cc1
inactive: [1] | [2] | [3] | [4] | [5] | [7] | [8] | [12] | [9] | [13] | [14] | [15] | [10] | [11]

O=C(O)c1ccccc1C(=O)Nc1ccc(S(=O)(=O)Nc2nccs2)cc1
inactive: [1] | [2] | [3] | [5] | [17] | [18] | [19] | [16] | [20] | [7] | [8] | [9] | [10] | [11]

Cc1cccc(Nc2ccncc2S(=O)(=O)NC(=O)NC(C)C)c1
inactive: [1] | [2] | [3] | [4] | [5] | [6] | [7] | [8] | [12] | [9] | [13] | [14] | [15] | [10] | [11]

CCCCCCCCC(=O)OCC
inactive: [1] | [2] | [3] | [4] | [5] | [8] | [12] | [9] | [13] | [14] | [15] | [10] | [11]

CCCCC(C)C(=O)O (configuration not stated)
inactive: [1] | [2] | [3] | [5] | [16] | [6] | [7] | [8] | [9] | [10] | [11]

CN=C(NC#N)NCCSCc1csc(N=C(N)N)n1
inactive: [1] | [2] | [3] | [5] | [16] | [6] | [7] | [8] | [12] | [9] | [13] | [14] | [15] | [10] | [11]

COc1ccc(N=Nc2cc(C)c(N=Nc3ccc(S(=O)(=O)O)cc3)cc2OC)cc1
inactive: [1] | [2] | [3] | [4] | [5] | [16] | [9] | [11]

O=C(O)Cc1cccc(-c2cc(CCCCCCc3ccc(O[C@H]4O[C@H](CO)[C@@H](O)[C@H](O)[C@@H]4O)c(-c4cccc(CC(=O)O)c4)c3)ccc2O[C@H]2O[C@H](CO)[C@@H](O)[C@H](O)[C@@H]2O)c1
inactive: [1] | [2] | [3] | [4] | [16] | [7] | [8] | [10] | [11]

O=S(=O)(O)CCO
inactive: [1] | [2] | [3] | [4] | [5] | [6] | [7] | [8] | [12] | [9] | [13] | [14] | [15] | [10] | [11]

CCCCCCCCCCCCC
inactive: [1] | [2] | [3] | [4] | [16] | [6] | [7] | [8] | [12] | [9] | [13] | [14] | [15] | [10] | [11]
